According to the supplement of paper PMC10849652:
The full data set covers some 7,900 targets. This sample favours those with a hit. About 0.6% of all pairs of compound and target were hits. Unmarked numbers belong to inactive results.

Assays:
Test in all cases: log2 fold change, soluble protein after heating vs DMSO (PISA); higher = thermal stabilisation; K562 cells, 10 uM, 30 min; active = over 0.2 and 3.5 SD of the protein, either way, in both replicates (recomputed)
volasertib = compound: CC[C@@H]1C(=O)N(C)c2cnc(Nc3ccc(C(=O)N[C@H]4CC[C@H](N5CCN(CC6CC6)CC5)CC4)cc3OC)nc2N1C(C)C [volasertib]
Outline: (§1)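 Values are thermal stability changes relative to control samples and are taken from duplicates. They are stated as log2 fold changes. Before quantification by TMTpro 16plex LC-MS/MS with equalised channel sums, K562 cells at 2×10^6 cells/mL were treated with 10 μM compound for 30 min, heated in aliquots for 3 min across 48°C-58°C, pooled, extracted in PBS with 0.5% NP-40 at 4°C, and centrifuged at 21,000xg for 90 min to give the soluble supernatant.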

[1] = compound: CC[C@H](C)N1C=C(C2=C(C=C(C=C21)C3=CN=C(C=C3)N4CCNCC4)C(=O)NCC5=C(C=C(NC5=O)C)C)C
Outline: as §1

epoxomicin = compound: CC[C@H](C)[C@@H](C(=O)N[C@@H]([C@@H](C)O)C(=O)N[C@@H](CC(C)C)C(=O)[C@]1(CO1)C)NC(=O)[C@H]([C@@H](C)CC)N(C)C(=O)C [epoxomicin]
Outline: as §1

[2] = compound: CCn1c(C(=O)N(C2CC2)C2CC2)cc2c3c(ncn3C)c(Nc3cc(C)n(C)n3)nc21
Outline: as §1

[3] = compound: CCn1cc(-c2ccnc3[nH]c(-c4cccc(CN(C)C)c4)cc23)c(-c2ccc(NC(=O)N(C)C)cc2)n1
Outline: as §1

[4] = compound: CN(C)CC(=O)Nc1ccc2[nH]c(=O)c3ccccc3c2c1
Outline: as §1

rosiglitazone = compound: CN(CCOC1=CC=C(C=C1)C[C@H]2C(=O)NC(=O)S2)C3=CC=CC=N3 (racemic) [rosiglitazone]
Outline: as §1

[5] = compound: CN1C2=C(C3=C1C(=O)N(N=C3)CC4=CC(=CC=C4)N)SC(=C2)S(=O)C
Outline: as §1

[6] = compound: CN1CCC(CNc2ccc3ncc(-c4cccc(OC(F)(F)F)c4)n3n2)CC1
Outline: as §1

[7] = compound: CC[C@@H]1C(=O)N(C)c2cnc(Nc3ccc(C(=O)NC4CCN(C)CC4)cc3OC)nc2N1C1CCCC1
Outline: as §1

Sequence of UniProt O94806 (O94806 whole entry, looked up): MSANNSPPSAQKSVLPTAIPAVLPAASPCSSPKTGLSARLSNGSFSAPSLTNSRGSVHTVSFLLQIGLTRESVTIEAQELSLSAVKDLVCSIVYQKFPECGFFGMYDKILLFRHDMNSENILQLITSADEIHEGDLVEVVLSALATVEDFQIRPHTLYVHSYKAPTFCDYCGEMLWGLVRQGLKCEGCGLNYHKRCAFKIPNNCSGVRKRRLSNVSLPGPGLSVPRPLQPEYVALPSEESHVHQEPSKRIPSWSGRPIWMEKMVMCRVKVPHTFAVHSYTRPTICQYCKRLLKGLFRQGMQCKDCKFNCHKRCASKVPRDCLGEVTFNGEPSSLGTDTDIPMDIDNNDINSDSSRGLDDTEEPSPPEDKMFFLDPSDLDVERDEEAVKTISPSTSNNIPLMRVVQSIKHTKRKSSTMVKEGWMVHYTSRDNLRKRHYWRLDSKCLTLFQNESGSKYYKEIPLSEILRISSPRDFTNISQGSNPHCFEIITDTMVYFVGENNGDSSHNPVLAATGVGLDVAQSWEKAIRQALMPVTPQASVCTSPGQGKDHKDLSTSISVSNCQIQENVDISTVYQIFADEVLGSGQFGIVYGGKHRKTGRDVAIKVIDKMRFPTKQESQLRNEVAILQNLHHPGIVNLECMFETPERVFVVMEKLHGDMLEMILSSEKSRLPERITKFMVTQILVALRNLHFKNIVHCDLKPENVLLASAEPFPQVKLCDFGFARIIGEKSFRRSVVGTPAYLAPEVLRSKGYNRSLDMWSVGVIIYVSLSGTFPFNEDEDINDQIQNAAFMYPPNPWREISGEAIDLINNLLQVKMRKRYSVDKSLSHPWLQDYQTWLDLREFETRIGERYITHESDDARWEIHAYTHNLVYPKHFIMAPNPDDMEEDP
Sequence of UniProt O94913 (O94913 whole entry, looked up): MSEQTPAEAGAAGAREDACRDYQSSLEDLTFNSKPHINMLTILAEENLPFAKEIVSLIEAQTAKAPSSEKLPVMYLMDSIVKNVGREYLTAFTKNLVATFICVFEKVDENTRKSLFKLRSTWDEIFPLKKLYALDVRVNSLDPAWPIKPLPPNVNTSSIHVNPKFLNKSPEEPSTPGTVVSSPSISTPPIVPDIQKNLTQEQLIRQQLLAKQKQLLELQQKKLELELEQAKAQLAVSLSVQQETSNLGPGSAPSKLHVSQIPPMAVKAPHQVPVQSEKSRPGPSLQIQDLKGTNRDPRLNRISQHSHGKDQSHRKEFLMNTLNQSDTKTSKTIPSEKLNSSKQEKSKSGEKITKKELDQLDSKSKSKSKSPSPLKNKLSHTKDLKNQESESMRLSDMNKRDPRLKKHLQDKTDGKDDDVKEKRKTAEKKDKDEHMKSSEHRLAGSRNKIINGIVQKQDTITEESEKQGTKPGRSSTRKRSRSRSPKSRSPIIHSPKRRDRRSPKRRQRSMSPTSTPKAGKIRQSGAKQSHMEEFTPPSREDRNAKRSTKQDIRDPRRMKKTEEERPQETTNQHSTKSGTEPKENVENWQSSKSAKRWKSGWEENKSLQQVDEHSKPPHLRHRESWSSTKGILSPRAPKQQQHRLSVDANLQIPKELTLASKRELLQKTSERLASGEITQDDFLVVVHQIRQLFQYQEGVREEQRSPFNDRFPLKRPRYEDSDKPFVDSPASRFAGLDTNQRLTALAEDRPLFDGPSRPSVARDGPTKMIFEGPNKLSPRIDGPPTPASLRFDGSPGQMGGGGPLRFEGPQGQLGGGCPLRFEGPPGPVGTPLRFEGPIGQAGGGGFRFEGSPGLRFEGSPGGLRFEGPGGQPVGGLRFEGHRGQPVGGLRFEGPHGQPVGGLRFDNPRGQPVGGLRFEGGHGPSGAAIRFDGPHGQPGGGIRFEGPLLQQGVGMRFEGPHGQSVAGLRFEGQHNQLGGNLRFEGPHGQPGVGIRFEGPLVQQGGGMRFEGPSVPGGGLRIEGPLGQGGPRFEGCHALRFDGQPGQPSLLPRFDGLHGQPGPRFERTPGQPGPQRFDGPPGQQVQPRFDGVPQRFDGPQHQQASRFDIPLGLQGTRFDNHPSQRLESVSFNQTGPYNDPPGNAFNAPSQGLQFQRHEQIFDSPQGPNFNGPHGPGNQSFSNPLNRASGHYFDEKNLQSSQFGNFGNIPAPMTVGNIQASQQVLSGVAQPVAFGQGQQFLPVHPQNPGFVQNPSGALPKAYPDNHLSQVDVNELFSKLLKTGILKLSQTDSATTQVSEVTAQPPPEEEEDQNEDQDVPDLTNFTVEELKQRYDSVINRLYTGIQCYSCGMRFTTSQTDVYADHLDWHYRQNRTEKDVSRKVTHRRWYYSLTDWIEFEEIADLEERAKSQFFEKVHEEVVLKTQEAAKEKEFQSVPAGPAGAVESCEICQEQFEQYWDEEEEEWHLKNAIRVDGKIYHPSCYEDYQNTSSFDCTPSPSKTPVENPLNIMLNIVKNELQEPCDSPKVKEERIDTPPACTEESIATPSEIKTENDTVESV
Sequence of UniProt Q5THK1 (Q5THK1 whole entry, looked up): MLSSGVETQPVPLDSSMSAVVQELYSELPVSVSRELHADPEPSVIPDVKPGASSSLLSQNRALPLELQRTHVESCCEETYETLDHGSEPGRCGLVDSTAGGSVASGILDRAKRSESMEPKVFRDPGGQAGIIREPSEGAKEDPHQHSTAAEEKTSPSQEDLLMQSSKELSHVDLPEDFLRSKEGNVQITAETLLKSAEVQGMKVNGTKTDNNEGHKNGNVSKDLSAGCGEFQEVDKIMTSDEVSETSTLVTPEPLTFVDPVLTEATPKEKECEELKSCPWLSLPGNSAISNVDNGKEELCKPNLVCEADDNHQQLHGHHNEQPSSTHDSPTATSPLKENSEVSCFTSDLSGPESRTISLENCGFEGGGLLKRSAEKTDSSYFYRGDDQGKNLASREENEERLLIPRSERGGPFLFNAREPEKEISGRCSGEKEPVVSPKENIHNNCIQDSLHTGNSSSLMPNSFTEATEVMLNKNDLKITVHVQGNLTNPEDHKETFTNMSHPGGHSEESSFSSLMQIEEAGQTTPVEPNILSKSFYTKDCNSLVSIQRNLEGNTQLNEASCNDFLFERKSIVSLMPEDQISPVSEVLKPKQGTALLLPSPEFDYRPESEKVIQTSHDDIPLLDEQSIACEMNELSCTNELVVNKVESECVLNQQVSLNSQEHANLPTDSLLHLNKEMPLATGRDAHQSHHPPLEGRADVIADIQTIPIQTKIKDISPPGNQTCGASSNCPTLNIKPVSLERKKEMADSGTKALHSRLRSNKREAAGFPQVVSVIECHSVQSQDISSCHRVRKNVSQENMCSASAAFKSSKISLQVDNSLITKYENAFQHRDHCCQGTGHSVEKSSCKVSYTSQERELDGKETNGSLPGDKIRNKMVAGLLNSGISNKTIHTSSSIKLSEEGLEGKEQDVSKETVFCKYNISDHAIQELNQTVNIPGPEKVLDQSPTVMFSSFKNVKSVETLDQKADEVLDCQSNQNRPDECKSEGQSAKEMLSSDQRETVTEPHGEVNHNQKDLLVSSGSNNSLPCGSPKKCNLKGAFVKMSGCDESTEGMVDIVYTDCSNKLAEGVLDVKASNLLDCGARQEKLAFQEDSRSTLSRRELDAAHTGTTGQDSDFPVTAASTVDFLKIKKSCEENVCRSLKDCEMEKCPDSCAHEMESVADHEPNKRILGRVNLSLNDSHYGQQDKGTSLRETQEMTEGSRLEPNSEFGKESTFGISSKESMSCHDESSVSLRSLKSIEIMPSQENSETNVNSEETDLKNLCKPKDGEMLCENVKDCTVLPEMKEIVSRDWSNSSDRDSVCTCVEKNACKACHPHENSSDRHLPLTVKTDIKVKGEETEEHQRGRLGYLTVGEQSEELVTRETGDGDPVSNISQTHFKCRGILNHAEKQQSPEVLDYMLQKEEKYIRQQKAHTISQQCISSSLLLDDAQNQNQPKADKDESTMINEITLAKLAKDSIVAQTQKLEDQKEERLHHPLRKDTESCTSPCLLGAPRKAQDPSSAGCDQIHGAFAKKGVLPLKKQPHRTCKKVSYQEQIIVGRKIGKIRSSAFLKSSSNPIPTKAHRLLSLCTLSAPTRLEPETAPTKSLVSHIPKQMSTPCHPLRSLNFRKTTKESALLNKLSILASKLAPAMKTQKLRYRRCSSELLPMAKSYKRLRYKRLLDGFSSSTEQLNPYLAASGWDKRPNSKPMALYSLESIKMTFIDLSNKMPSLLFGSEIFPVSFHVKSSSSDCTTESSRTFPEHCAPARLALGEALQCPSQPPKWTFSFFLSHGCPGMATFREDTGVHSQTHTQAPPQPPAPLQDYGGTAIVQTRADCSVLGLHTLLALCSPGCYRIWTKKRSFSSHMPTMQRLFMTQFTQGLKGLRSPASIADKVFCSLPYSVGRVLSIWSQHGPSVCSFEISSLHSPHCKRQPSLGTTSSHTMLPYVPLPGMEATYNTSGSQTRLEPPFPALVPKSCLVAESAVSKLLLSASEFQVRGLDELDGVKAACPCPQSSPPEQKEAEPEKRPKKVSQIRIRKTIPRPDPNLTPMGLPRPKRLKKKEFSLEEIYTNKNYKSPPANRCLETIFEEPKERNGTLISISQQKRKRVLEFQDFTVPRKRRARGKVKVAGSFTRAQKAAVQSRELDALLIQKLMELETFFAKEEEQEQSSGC
Sequence of UniProt P60484 (P60484 whole entry, looked up): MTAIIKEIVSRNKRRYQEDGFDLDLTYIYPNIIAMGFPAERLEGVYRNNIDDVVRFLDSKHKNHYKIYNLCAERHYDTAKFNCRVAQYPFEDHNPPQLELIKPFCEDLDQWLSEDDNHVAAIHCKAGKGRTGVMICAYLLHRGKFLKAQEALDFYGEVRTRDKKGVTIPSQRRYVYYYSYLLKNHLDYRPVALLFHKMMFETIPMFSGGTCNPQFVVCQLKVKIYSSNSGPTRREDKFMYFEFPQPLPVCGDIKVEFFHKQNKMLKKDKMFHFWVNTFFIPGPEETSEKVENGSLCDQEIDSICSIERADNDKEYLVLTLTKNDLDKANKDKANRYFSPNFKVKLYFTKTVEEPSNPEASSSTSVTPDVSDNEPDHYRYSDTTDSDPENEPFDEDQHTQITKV

Target | log2 fold change (volasertib) | log2 fold change [1] | log2 fold change (epoxomicin) | log2 fold change [2] | log2 fold change [3] | log2 fold change [4] | log2 fold change (rosiglitazone) | log2 fold change [5] | log2 fold change [6] | log2 fold change [7]
PBX2 (UniProt P40425) | -0.251 | 0.025 | 0.123 | -0.03 | -0.009 | 0.023 | 0.052 | -0.056 | 0.024 | –
PRR14L (UniProt Q5THK1) | 0.218 | -0.088 | – | – | 0.006 | -0.134 | – | – | 0.073 | –
PRKD2 isoform 3 (UniProt Q9BZL6) | -0.674 (active) | 0.149 | 0.049 | 0.005 | -0.089 | 0.042 | 0.144 | 0.056 | -0.316 | –
PLK1 (UniProt P53350) | -2.06 (active) | 0.049 | 0.044 | -0.023 | 0.033 | -0.016 | 0.016 | -0.029 | -0.068 | –
PCBP2 (UniProt F8VZX2) | – | 0.075 | – | 0.073 | – | – | 0.065 | 0.098 | – | –
PLCXD1 (UniProt Q9NUJ7) | – | – | – | – | – | – | 0.009 | – | – | –
PSMD8 (UniProt K7ERW6) | – | – | – | – | – | 0.027 | – | – | – | –
PRG4 (UniProt Q92954) | – | -0.18 | -0.294 | 0.053 | 0.075 | -0.239 | 0.085 | 0.015 | -0.228 | 0.073
PTK2B (UniProt Q14289) | -1.28 (active) | -0.244 | -0.012 | -0.198 | -0.141 | 0.017 | 0.165 | 0.082 | -0.051 | –
PSMA3 (UniProt G3V4X5) | 0.139 | – | – | – | – | 0.084 | 0.122 | – | – | –
PUM1 (UniProt Q14671) | – | – | – | -0.01 | -0.084 | – | – | 0.078 | -0.026 | –
PTP4A3 (UniProt O75365) | – | – | – | – | – | 0.205 | 0.045 | – | – | –
PSMC1 (UniProt G3V4X1) | 0.141 | -0.01 | – | -0.135 | 0.108 | – | – | – | -0.282 | –
PRKD3 (UniProt O94806) | – | – | – | -0.033 | -0.125 | 0.059 | 0.192 | -0.002 | -0.418 | –
PCF11 (UniProt O94913) | -0.114 | – | – | – | 0.038 | -0.078 | 0.314 | – | -0.03 | -0.014
PIAS4 (UniProt Q8N2W9) | -0.406 | – | 0.11 | – | -0.064 | – | – | 0.173 | 0.062 | –
PTEN isoform 2 (UniProt P60484) | 0.05 | – | – | -0.071 | -0.016 | – | – | – | -0.098 | 0.024
